# Screens from PubChem.
# This is a sample that favours compounds with a hit; in the whole collection about 2.7% have one here.
# SKN-1 inh: C. elegans SKN-1 inhibition. C. elegans VP596 Pgst-4::GFP/RFP ratio, acrylamide-induced, 24 h. inhibition, % at 21.8 µM. 0.49% of 360,000 active;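 active = interference check ratio from 0.5 to 1.5 plus GFP to RFP signal ratio inhibition reaching or exceeding a fixed threshold, cut at about 30% in these data, passing the limit was not always enough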
# CFTR F508del cor: correctors of CFTR F508del function in bronchial epithelial cells; CFBE cells, YFP halide quenching; stimulated with forskolin plus potentiator P3; % fluorescence drop versus neutral controls; activity (quench increase), % at 7.58 µM; 0.36% of 350,000 active; AID 720511;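 active = mean added fluorescence quench of at least 8% versus neutral control, with both replicates also reaching 8%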;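 note: cells transiently co-express mutant CFTR-F508del with the halide-sensitive YFP; corrector assay measuring rescue of mutant channel to the surface after 24 h compound exposure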
# NRP1-CendR mod: NRP-1/CendR interaction modulation. O14786. FAM-RPARPAR peptide binding to NRP-1, fluorescence polarization. inhibition, % at 25 µM. 0.85% of 360,000 active. AID 602438;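 active = inhibition or corrected inhibition above about 18%, plus a signal ratio from 0.5 to 1.5, limit read from the data, passing the limit was not always enough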
# Target sequence (O14786 whole entry, looked up): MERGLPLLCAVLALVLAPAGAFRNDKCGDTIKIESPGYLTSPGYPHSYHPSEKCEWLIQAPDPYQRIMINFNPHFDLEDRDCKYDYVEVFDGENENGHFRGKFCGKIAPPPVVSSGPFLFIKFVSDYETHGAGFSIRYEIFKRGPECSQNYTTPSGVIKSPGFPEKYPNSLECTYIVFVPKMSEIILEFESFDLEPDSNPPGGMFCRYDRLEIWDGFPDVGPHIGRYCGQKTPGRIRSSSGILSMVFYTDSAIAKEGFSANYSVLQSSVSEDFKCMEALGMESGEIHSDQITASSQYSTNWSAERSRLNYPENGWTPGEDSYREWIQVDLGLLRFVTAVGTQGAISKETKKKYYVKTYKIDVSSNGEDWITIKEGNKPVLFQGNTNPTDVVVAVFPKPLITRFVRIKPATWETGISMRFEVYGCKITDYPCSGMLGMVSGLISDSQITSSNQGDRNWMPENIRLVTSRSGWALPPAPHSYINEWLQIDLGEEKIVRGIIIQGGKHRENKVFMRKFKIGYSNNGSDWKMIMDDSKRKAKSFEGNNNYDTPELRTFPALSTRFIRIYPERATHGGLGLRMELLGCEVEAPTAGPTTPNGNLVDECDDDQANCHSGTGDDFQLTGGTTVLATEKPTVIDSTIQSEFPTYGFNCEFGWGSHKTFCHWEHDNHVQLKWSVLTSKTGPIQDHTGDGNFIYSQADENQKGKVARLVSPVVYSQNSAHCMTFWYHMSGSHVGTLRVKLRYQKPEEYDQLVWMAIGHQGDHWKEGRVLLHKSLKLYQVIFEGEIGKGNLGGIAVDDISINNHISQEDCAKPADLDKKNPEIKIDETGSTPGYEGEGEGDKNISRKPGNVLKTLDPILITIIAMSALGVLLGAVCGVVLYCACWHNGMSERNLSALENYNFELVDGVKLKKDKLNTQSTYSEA
# ATG4B inh: blocks human ATG4B protease cleavage of LC3 substrate. Q9Y4P1. ATG4B cleavage of LC3-PLA2, NBD-HPC fluorescence, 1 h. AID 504462. 0.51% of 340,000 active. inhibition, % at 8.33 µM; in the data active = inhibition above about 40%
# MPTP inh: permeability transition pore inhibition; isolated mouse mitochondria, Ca2+ swelling absorbance, 30 min; inhibition, % at 10 µM; 1.4% of 360,000 active; AID 602449;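 active = inhibition of 50% or more, scaled per plate between neutral and stimulator controls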;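 note: 0% = DMSO wells given calcium and 100% = 1 mM EGTA wells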
# Rh123 counter: mitochondrial membrane potential, counter-screen. shares compounds with MPTP inh. isolated mitochondria, Rhodamine 123 fluorescence. inhibition, % at 10 µM. 78% of 5,000 active; in the data active = inhibition above about 22%;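 note: 0% = DMSO vehicle and 100% = positive control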
# MPTP abs DR: dose response confirmation of mitochondrial permeability transition pore inhibitors; shares compounds with MPTP inh; isolated mitochondria swelling, absorbance; IC50, µM; 58% of 780 active; in the data active = IC50 below about 20 µM
# MPTP cs DR: counter-screen for mitochondrial permeability transition pore inhibitors, dose response | IC50, µM | isolated mitochondria counterscreen, fluorescence read-out | shares compounds with MPTP inh | AID 651564 | 49% of 780 active; in the data active = IC50 below about 80 µM
# The depositor's hits bear a star; i = inactive; . = no result given.
SMILES,SKN-1 inh,CFTR F508del cor,NRP1-CendR mod,ATG4B inh,MPTP inh,Rh123 counter,others
O=C(NC[C@H]1CC[C@@H]2[C@@H](CN2Cc2ccc(Oc3ccccc3)cc2)O1)C1CCOCC1,.,0,.,.,.,.,
Fc1cccc(Cl)c1-c1nnc2ccc3ccccc3n12,18,1,-7,5,51*,31*,
Cc1noc(C)c1S(=O)(=O)Nc1ccc2c(c1)C(=O)N([C@H](C)CO)C[C@@H](C)[C@@H](CN(C)S(=O)(=O)c1ccccc1)OCCCC[C@H](C)O2,.,1,.,.,.,.,
CCCCCCCCCCn1ccc(=N)cc1,11,-20,-2,4,65*,90*,
O=C1c2[nH]nc(-c3ccccc3)c2C(c2cccc(C(F)(F)F)c2)N1c1ccccc1 (stereo not given),.,-1,.,.,.,.,
CCCCCCc1cc2cc(S(=O)(=O)c3ccc(C)cc3)c(=O)oc2cc1O,9,0,-21,-1,99*,78*,
C[C@@H]1CN([C@@H](C)CO)C(=O)Cc2cc(NC(=O)Nc3ccc4c(c3)OCO4)ccc2O[C@@H]1CN(C)CC1CC1,.,1,.,.,.,.,
C[C@@H]1CN([C@H](C)CO)C(=O)c2cc(-c3ccccc3F)cnc2O[C@H]1CN(C)Cc1ccc(F)cc1,.,1,.,.,.,.,
Cc1cccc(C(C(C(=O)c2ccccc2)N2CCOCC2)N2CCOCC2)c1 (stereo not given),12,-2,2,-10,-1,.,
CCOP(=O)(OCC)C(NC(=O)Nc1ccc(C)c(Cl)c1)c1ccccc1 (stereo not given),1,0,8,-8,84*,84*,
CCCCOc1nc2ccccc2nc1C(C#N)S(=O)(=O)c1ccccc1 (stereo not given),5,-2,-5,0,51*,78*,
CO[C@@H]1CN(C)C(=O)c2cc(NC(=O)c3cccc(Oc4ccccc4)c3)ccc2OC[C@@H](C)NC[C@H]1C,.,-1,.,.,.,.,
O=C(NNC(=O)c1ccncc1)Nc1ccc([N+](=O)[O-])cc1,-1,.,-1,-6,82*,92*,
O=C1NC(c2cc(Cl)cc([N+](=O)[O-])c2O)Nc2ccccc21 (stereo not given),3,0,-4,5,88*,10,MPTP abs DR=i;MPTP cs DR=11*
Cc1ccccc1-c1ccc([C@@H]2[C@@H](CO)N3CCCCN(CC4CC4)C[C@H]23)cc1,.,0,.,.,.,.,
CCOc1ccc(NC(=S)NCCCc2ccccc2)cc1,-2,-6,-6,-4,1,.,
CC(C)NC(=O)N(C)C[C@@H]1Oc2cc(-c3ccccc3F)ccc2S(=O)(=O)N([C@H](C)CO)C[C@@H]1C,.,0,.,.,.,.,
NC(=S)NN=C1c2cc(Cl)ccc2-c2c1cc(Cl)cc2[N+](=O)[O-],5,.,-6,2,93*,74*,
COc1ccc(NC(=O)c2ccccc2Oc2ccccc2)c(OC)c1,20,-1,6,4,0,.,
CCCCN1C(=O)c2ccc(C(=O)Nc3ccc(C)c(S(=O)(=O)N(C)C)c3)cc2C1=O,14,.,-6,-17,69*,69*,
CC(C)NC(=S)N/N=C/c1cc(Br)ccc1O,-1,.,-7,-4,93*,61*,
COc1ccc(-c2csc(NC(=O)CSc3nc(C)cs3)n2)cc1,-16,.,9,-2,31,.,
Cc1ccc(NC(=O)CN2C(=O)NC(C)(c3ccc4c(c3)OCO4)C2=O)cc1 (stereo not given),5,2,-8,2,0,.,
COc1cccc(/C=C2\CCc3ccccc3C2=O)c1,3,-2,3,23,0,.,
Cc1ccc(NS(=O)(=O)c2sc3ccc(Cl)cc3c2C)cc1,-3,0,-5,-11,66*,63*,
CCCN1CCN(CCCNC(=O)c2ccc3c(=O)n(CCc4ccccc4)c(=O)[nH]c3c2)CC1,8,0,-1,-8,70*,0,MPTP abs DR=i;MPTP cs DR=>80
Cc1nc(Nc2ccc(S(=O)(=O)N3CCCCC3C)cc2)c2nnn(Cc3ccccc3)c2n1 (stereo not given),-8,1,3,-6,68*,14,MPTP abs DR=i;MPTP cs DR=>80
